Bioassay records deposited in PubChem BioAssay by National Center for Advancing Translational Sciences (NCATS).
NPC1 prom act: qHTS Assay for NPC1 Promoter Activators | Huh7 NPC1 promoter luciferase reporter, 24 h | Potency, µM (doses to about 9.22 µM), hits mostly activators | 320,000 tested, 2.4% active | AID 485313, 2010; note: nearly all actives have a fitted effect of over 60% in size
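Stably transfected Huh7 (NPC1 promoter→luciferase), 1500 cells/well in Opti-MEM + 10% FBS, 2 h settle, then compound 24 h at 37 °C. Luminescence after 10 min with Amplite reagent.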
ELG1 DNA repair: qHTS screen for small molecules that inhibit ELG1-dependent DNA repair in human embryonic kidney (HEK293T) cells expressing luciferase-tagged ELG1; Potency, µM (top dose mostly 46.1 µM), most hits filed as inhibitors; 330,000 tested, 2.3% active; AID 504467, 2011; HEK293T ELG1-luciferase reporter, luminescence, 16 h; DNA damage induced by 5-fluorouridine; note: nearly all actives have a fitted effect of over 55% in size
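Step one: seed 2,000 cells per well. Step two: pin-transfer compound or DMSO alongside 5-fluorouridine. Step three: incubate 16 hr, 37 °C, 5% CO2. Step four: add ONE-Glo, wait 30 min, read luminescence.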
FLuc counter: qHTS profiling assay for firefly luciferase inhibitor/activator using purifed enzyme and Km concentrations of substrates (counterscreen for miR-21 project); Luciferin 4-monooxygenase (Photinus pyralis), P08659; purified FLuc, Km substrates, luminescence inhibition; Potency, µM (highest dose often 57.5 µM), hits mostly inhibitors; 360,000 tested, 6.9% active; AID 588342, 2011; note: nearly all actives have a fitted effect of over 55% in size
Target sequence (P08659 whole entry, looked up): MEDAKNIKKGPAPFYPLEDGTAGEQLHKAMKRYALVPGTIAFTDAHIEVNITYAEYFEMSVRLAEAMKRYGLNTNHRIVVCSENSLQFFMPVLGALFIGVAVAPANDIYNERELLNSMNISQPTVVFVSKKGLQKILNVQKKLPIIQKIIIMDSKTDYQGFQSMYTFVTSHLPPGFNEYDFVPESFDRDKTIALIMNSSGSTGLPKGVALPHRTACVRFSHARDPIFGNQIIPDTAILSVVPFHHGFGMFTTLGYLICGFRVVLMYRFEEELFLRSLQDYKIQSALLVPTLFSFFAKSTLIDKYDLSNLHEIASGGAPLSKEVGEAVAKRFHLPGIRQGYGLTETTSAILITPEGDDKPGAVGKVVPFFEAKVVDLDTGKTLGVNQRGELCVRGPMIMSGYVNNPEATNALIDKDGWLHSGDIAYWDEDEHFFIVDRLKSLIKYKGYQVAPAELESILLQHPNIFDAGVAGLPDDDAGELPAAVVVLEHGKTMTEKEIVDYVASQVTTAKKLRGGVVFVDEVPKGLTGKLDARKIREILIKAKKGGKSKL
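Purified P. pyralis luciferase (10nM final) with 10uM D-luciferin and 10uM ATP (Km levels) in 50mM Tris acetate pH 7.5, 10mM Mg acetate, 0.01% Tween-20, 0.05% BSA; qHTS 6-point titration, ~60 µM downward; luminescence read.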
ELG1 genotox: qHTS screen for small molecules that induce genotoxicity in human embryonic kidney (HEK293T) cells expressing luciferase-tagged ELG1; HEK293T ELG1-luciferase reporter, luminescence, 16 h; Potency, µM (titrated, usually from 46 µM), hits mostly activators; 330,000 tested, 1.3% active; AID 504466, 2011; note: nearly all actives have a fitted effect of over 60% in size
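Genotoxic stress is detected as increased luminescence from luciferase-tagged ELG1 in HEK293T cells, measured with ONE-Glo after a 16 hr treatment at 37 °C.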
Rab9 promoter act: qHTS Assay for Rab9 Promoter Activators; Huh7 Rab9 promoter-luciferase reporter, luminescence, 24 h; Potency, µM (series often up to 9.22 µM), actives largely listed as activators; 320,000 tested, 2.8% active; note: nearly all actives have a fitted effect of over 60% in size
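Cells were plated at 1500 per well in reduced-serum medium with 10% FBS and left 2 h. Compound in DMSO was then added for 24 h at 37 °C. Reporter signal was read by luminescence after 10 min with luciferase detection reagent.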
SMN2 splice enh: qHTS Assay for Enhancers of SMN2 Splice Variant Expression. Potency, µM (series often up to 46.1 µM), hits mostly activators. AID 1458, 2008. 210,000 tested, 2.8% active. HEK293 SMN2-luciferase splicing reporter, luminescence, 30-36 h; note: nearly all actives have a fitted effect of over 55% in size
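HEK293 cells carry an SMN2 […]–luciferase reporter in which exon 7 inclusion puts luciferase in frame. Cells were plated 10-12 h before compound addition, then incubated 30-36 h at 37C. ONE-Glo luminescence was read; sodium butyrate at 4.5 mM final served as control.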
Numbers stand for hits; i = inactive; ? = inconclusive; nt = no result given. Compounds with a hit are over-represented: about 9.2% of the library has one in this group of screens. Calls come from the whole dose curve; as a rule, active = well fitted curve in the direction sought with a large enough effect; inconclusive = small, poorly fitted or top-dose-only effect, or another doubt; inactive = no such curve, though single readings can be large; an effect the other way counts as inactive or inconclusive.

SMILES | NPC1 prom act | ELG1 DNA repair | FLuc counter | ELG1 genotox | Rab9 promoter act | SMN2 splice enh
CCc1ccc(NCc2cc3cc4c(cc3n(CC(=O)Nc3ccccc3OC)c2=O)OCCO4)cc1 | nt | nt | i | nt | nt | nt
CC(=O)Nc1sc(N/N=C/c2ccc(O)cc2)nc1-c1ccc(C)cc1 | i | ? | 2.4µM | ? | i | nt
O=C(NN=C1CCCC1)c1n[nH]c2c1CCCC2 | 2.5µM | ? | 5.4µM | ? | 0.63µM | 22µM
Cc1ccc(C2=Nc3cccnc3C(c3ccccc3)=NN2)cc1 | 3.55µM | ? | 10.7µM | ? | 3.16µM | 12.6µM
C[C@@H](C(=O)Nc1ccc2c(c1)OCO2)n1c(=O)[nH]c2ccccc2c1=O | i | i | i | i | i | nt
Cc1c(NC(=O)Nc2ccccc2C(F)(F)F)sc2nc3n(c(=O)c12)CCC(C)CC3 (stereo not drawn) | nt | nt | i | nt | nt | i
CCNS(=O)(=O)c1ccc(NC(=O)Nc2ccccc2OC)cc1 | i | ? | 16.9µM | i | i | nt
Cc1ccc(SCC(=O)Nc2ccc(-c3nnc(-c4ccco4)o3)cc2)cc1 | 2.5µM | ? | i | ? | 3.5µM | ?
O=C(COC(=O)c1ccccn1)c1cccc(Br)c1 | ? | i | 19µM | i | i | nt
CC(=O)c1cccc(NC(=O)NC2CCCc3ccccc32)c1 (stereo not drawn) | i | i | i | i | i | nt
COc1ccccc1C/C(N)=N/OC(=O)c1cccc([N+](=O)[O-])c1C | i | 23µM | i | i | i | i
O=C(Cn1c(=O)nc(-c2ccccc2)c2ccccc21)NCCc1ccccc1 | nt | nt | i | nt | nt | nt
CCC(C)(C)C1CCc2[nH]nc(C(=O)N/N=C(\C)c3ccco3)c2C1 (stereo not drawn) | 3.2µM | ? | 2.4µM | ? | 1.1µM | nt
CCN(C(=O)C1CCCN(c2ncnc3c2nc2n3CCCCC2)C1)c1cccc(Cl)c1 (stereo not drawn) | i | 21µM | i | i | i | nt
CCOC(=O)c1noc2ncn(CC(=O)O)c(=O)c12 | nt | nt | i | nt | nt | i
Cc1ccc(S(=O)(=O)N2CCOC2CNC(=O)C(=O)NCc2ccc3c(c2)OCO3)cc1 (stereo not drawn) | i | ? | i | i | i | nt
CCOc1ccc(OCC(=O)Nc2nnc3n2CCS3)cc1 | nt | nt | i | nt | nt | nt
O=C(N/N=C/c1ccccn1)c1ccc(Cl)c(Cl)c1 | i | ? | ? | 21µM | i | nt
O=C(N/N=C/c1cc(Cl)ccc1O)c1ccc(Br)cc1 | i | ? | ? | i | i | i
O=C(Nc1ccccn1)c1ccc(C(=O)Nc2ccccn2)cc1 | ? | ? | ? | i | ? | nt
CCCCNc1ncnc2c1cnn2-c1ccccc1 | ? | ? | 5.4µM | ? | ? | 3.5µM
CC(=O)Nc1ccc(/C=C/C(=O)c2ccc3c(c2)OCCO3)cc1 | i | i | 6.7µM | i | i | nt
O=C(Nc1ccc(Cl)cn1)Nc1ccccc1F | i | ? | ? | i | i | ?
CCC(C)NC(=O)CNC(=O)c1nn(-c2ccc(OC)cc2)c(=O)c2ccccc12 (stereo not drawn) | i | i | i | i | i | nt
O=C(Nc1ccc(Cl)cn1)c1ccccc1F | nt | nt | 4.3µM | nt | nt | 16µM
SMILES | NPC1 prom act | ELG1 DNA repair | FLuc counter | ELG1 genotox | Rab9 promoter act | SMN2 splice enh
O=C(CN1CCOCC1)Nc1ccccc1Sc1ccc(Cl)cc1 | i | ? | i | i | i | i
C/C(=N\Nc1ccc(Cl)c(C(=O)O)c1)c1ccc(N2CCOCC2)cc1 | i | ? | 23.9µM | ? | ? | nt
C=CCn1cccc(C(=O)Nc2ccc(OC)cc2OC)c1=O | i | i | ? | i | i | i
Clc1ccccc1CSc1ncn(-c2ccccc2)n1 | 3.55µM | ? | 7.57µM | ? | ? | 22.4µM
CCc1ccc(Nc2nnc(-c3cc4cc(OC)ccc4oc3=O)s2)cc1 | nt | nt | i | nt | nt | nt
CCCCOc1ccc(S(N)(=O)=O)cc1 | i | i | i | i | i | i
CCOC(=O)C(=Cc1ccc(-c2ccsc2C(=O)OC)o1)C(=O)OCC | i | ? | 19µM | i | i | i
